# The source made the active and inactive calls.
# Experiments:
# [1] = optical density shifts of acrAB sulA E. coli – strain DRC41, OD650, 48 h, E. coli filamentation inducer project, primary screen (AID 1152); details: higher = more signal, called active from +8 up or from −8 down;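 further: E. coli MC1000 strain DRC41 lacking acrAB efflux pump and sulA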
# [2] = probe aLefty1 binding on compound microarray – biochemical, small-molecule microarray, 635/667 nm fluorescence, primary screen (AID 1153); details: higher = more signal;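 further: score merges spot fluorescence with signal-to-noise ratio from the scanned slide images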
# [3] = plasmodial surface anion channel blockers, osmotic lysis – cell-based, P. falciparum Indochina, OD700, 1 h, primary screen (AID 1154); details: P. falciparum Indochina infected RBC osmotic lysis, higher = more signal, called active from +8 up or from −8 down
# [4] = plasmodial surface anion channel blockers, osmotic lysis – cell-based, P. falciparum Indochina, OD700, 2 h, primary screen (AID 1155);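 further: lysis reports solute entry through the parasite surface anion channel PSAC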; details: P. falciparum Indochina infected erythrocytes, higher = more signal, called active from +8 up or from −8 down
# [5] = changes in parasitized red cell lysis, either direction – P. falciparum Indochina, OD700, 3 h, PSAC antagonist project, primary screen (AID 1156); details: P. falciparum-infected erythrocytes, osmotic lysis, higher = more signal, called active from +8 up or from −8 down
# [6] = plasmodial surface anion channel blockers, osmotic lysis – cell-based, P. falciparum Indochina, OD700, 18 h, primary screen (AID 1157); details: P. falciparum Indochina infected erythrocytes, osmotic lysis OD700, 18 h; higher = more signal, called active from +8 up or from −8 down
# [7] = S6 kinase pathway phospho-S6 level changes – cell-based, A549, cytoblot, luminescence, serum-stimulated, primary screen (AID 1158); details: 5 h, higher = more signal;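 further: serum-stimulated A549 lung adenocarcinoma cells; signal is phosphorylated S6 detected by cytoblot immunostaining with HRP secondary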
# [8] = target: NADPH oxidase 2 (Homo sapiens) (UniProt P04839); test: compounds shifting NOX2 Amplex Red fluorescence – cell-based, HEK293-NOX2, PMA-stimulated, NOX inhibitor project, primary screen (AID 1159); details: 45 min, higher = more signal, called active from +8 up or from −8 down; further: test concentration not given here
# [9] = target: NADPH oxidase 4 (Homo sapiens) (UniProt Q9NPH5); test: compounds shifting NOX4 Amplex Red fluorescence – cell-based, HEK293-NOX4, tetracycline-induced, NOX inhibitor project, primary screen (AID 1160); details: HEK293-NOX4, Amplex Red H2O2 fluorescence, 45 min; higher = more signal, called active from +8 up or from −8 down
# [10] = target: NADPH oxidase 5 (Homo sapiens) (UniProt Q96PH1); test: compounds shifting NOX5 Amplex Red fluorescence – cell-based, HEK293-NOX5, NOX inhibitor project, primary screen (AID 1161); details: HEK293-NOX5, ionomycin, 45 min, higher = more signal
# Chain of NADPH oxidase 5 (Homo sapiens) (Q96PH1 whole entry, looked up): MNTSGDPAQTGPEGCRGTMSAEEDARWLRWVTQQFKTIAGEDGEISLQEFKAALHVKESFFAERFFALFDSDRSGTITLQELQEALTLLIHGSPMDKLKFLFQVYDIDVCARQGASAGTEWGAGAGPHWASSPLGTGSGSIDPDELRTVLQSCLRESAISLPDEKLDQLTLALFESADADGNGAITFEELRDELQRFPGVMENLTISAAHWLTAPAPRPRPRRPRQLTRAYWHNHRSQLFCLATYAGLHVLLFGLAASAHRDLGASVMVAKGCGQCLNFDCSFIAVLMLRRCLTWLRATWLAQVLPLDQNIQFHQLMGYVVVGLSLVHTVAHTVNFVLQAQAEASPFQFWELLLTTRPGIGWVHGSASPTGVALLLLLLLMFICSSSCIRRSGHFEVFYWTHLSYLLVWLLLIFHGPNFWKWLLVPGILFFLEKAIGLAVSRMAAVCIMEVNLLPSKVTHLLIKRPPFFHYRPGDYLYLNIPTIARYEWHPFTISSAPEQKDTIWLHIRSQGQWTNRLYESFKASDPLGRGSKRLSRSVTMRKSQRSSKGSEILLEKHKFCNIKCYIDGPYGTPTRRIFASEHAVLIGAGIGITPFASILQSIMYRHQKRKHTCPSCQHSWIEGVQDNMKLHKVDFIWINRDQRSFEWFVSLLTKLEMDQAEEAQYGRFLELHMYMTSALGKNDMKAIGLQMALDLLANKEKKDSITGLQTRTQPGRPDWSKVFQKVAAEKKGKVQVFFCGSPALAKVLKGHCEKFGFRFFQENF
# Chain of NADPH oxidase 2 (Homo sapiens) (P04839 whole entry, looked up): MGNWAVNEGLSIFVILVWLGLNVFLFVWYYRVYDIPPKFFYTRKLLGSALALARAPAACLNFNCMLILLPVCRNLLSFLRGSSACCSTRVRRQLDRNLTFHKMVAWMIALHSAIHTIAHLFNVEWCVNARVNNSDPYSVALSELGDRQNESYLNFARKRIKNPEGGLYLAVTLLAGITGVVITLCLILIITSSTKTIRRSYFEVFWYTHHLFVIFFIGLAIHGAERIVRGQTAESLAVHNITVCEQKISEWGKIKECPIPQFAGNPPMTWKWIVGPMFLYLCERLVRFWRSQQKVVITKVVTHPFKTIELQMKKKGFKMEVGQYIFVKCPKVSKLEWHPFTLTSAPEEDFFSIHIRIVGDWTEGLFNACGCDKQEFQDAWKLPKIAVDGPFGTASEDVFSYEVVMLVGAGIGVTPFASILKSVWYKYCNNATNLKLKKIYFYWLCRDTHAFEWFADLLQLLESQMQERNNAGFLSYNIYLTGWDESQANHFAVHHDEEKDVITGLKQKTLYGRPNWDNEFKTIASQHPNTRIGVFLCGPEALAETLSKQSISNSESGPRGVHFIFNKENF
# Chain of NADPH oxidase 4 (Homo sapiens) (Q9NPH5 whole entry, looked up): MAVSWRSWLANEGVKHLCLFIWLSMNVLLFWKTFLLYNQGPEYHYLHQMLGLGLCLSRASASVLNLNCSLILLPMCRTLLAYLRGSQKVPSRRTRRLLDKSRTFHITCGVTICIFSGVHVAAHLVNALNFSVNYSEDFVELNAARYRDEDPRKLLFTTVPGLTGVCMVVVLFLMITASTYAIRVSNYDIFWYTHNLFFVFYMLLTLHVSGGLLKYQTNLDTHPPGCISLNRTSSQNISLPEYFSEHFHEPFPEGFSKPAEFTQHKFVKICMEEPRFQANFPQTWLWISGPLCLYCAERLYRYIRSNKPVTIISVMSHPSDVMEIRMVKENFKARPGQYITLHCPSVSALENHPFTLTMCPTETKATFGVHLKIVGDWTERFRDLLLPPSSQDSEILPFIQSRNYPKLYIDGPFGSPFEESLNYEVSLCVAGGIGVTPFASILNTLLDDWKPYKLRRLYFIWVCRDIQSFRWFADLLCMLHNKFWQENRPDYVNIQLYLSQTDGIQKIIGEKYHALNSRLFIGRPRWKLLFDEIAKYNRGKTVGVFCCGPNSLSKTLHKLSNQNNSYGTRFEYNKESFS
SMILES,z-score [1],composite z-score [2],z-score [3],z-score [4],z-score [5],z-score [6],z-score [7],z-score [8],z-score [9],z-score [10]
CC(C)c1ccc(NN2C(C(O)c3ccc(C#N)cc3)C=CC3C(=O)N(c4ccccc4)C(=O)C32)cc1 (stereo not given),-1.6 (inactive),0.418,15.4 (active),2.64 (inactive),0.567 (inactive),1.27 (inactive),-1.05,-1.46 (inactive),-3.24 (inactive),-2.38
CCCCCN1CC=CC23O[C@@H]4/C=C\CCCOC(=O)C4[C@H]2C(=O)N(C(C)CO)[C@@H]3C1=O (stereo not given in full),1.2 (inactive),-0.0984,1.47 (inactive),0.175 (inactive),2.32 (inactive),0.503 (inactive),0.566,0.825 (inactive),0.19 (inactive),1.03
CO[C@H]1O[C@H](CO)[C@@H](OC(=O)CCc2ccccc2)[C@@H]2OC(=O)[C@@H](Cc3ccccc3)C/C=C/C[C@H](Cc3ccccc3)C(=O)O[C@@H]12,0.453 (inactive),-0.0054,4.5 (inactive),0.829 (inactive),1.23 (inactive),0.546 (inactive),0.658,-4.56 (inactive),-0.97 (inactive),-2
N[C@@H](Cc1ccccc1)C(=O)NCc1cn(Cc2ccccc2)nn1,0.676 (inactive),0.397,-0.39 (inactive),0.262 (inactive),-0.0107 (inactive),-0.0074 (inactive),0.0064,0.64 (inactive),0.359 (inactive),0.255
CCCC=C(CCC)[C@@H](NC(=O)C(C)(C)C)c1ccc(C(=O)OC)cc1,-1.31 (inactive),0.666,0.494 (inactive),0.889 (inactive),-1.28 (inactive),1.21 (inactive),0.0791,-0.129 (inactive),0.624 (inactive),2.5
C=C(C(=O)CC[C@H](OC(=O)c1ccccc1-c1ccccc1C(=O)O)c1cccc(OCCO)c1)C(C)C,-0.567 (inactive),-0.328,4.87 (inactive),0.857 (inactive),2.06 (inactive),0.503 (inactive),0.0988,1.49 (inactive),0.361 (inactive),-1.48
NCCCCCNC(=O)[C@H]1C[C@H]2C(=O)N3CCC[C@H]3C(=O)N2[C@H]1c1cccc(OCCO)c1,-0.068 (inactive),0.984,3.03 (inactive),0.598 (inactive),0.428 (inactive),0.301 (inactive),-0.413,2.6 (inactive),0.413 (inactive),2.48
CC(c1ccccc1)C(O)C1C=CC2C(=O)N(C)C(=O)C2N1Nc1ccccc1 (stereo not given),-1.14 (inactive),0.146,0.627 (inactive),0.782 (inactive),-0.0204 (inactive),0.999 (inactive),-0.945,-1.51 (inactive),-3.77 (inactive),-3.26
CCCCC(=C=CC[C@H](O)c1ccc(OCCO)cc1)CCO,-0.495 (inactive),-0.0967,12.9 (active),1.77 (inactive),1.06 (inactive),0.627 (inactive),-0.517,-0.649 (inactive),-0.798 (inactive),-2.06
Oc1ccc2cc[n+](Cc3cc4c(cc3Br)OCO4)cc2c1,1.27 (inactive),-0.196,2.67 (inactive),0.864 (inactive),-0.655 (inactive),0.474 (inactive),0.122,-0.546 (inactive),-0.154 (inactive),0.389
C=C[C@@H](CO)N(Cc1ccc(OC)cc1)S(=O)(=O)c1ccc(Br)cc1,1.77 (inactive),-0.639,2.48 (inactive),-0.457 (inactive),-1.21 (inactive),-1.1 (inactive),1.66,-1.84 (inactive),0.114 (inactive),-1.26
NC(=O)NCC#Cc1ccc2c(c1)[C@]1(C(=O)N2)[C@H](C(=O)N2CCN(c3ncccn3)CC2)[C@H]2C(=O)O[C@H](c3ccccc3)[C@H](c3ccccc3)N2[C@@H]1c1ccc(O)cc1,-1.08 (inactive),0.141,-0.362 (inactive),-0.136 (inactive),0.174 (inactive),-0.302 (inactive),0.435,1.13 (inactive),0.162 (inactive),0.437
CC(C)C[C@@H]1NC(=O)[C@@H]2C[C@H](C(=O)NCCCCCCN)[C@H](c3cccc(OCCO)c3)N2C1=O,0.831 (inactive),0.393,3.69 (inactive),0.73 (inactive),3.36 (inactive),0.227 (inactive),-0.256,2.24 (inactive),1.36 (inactive),1.99
COC(=O)[C@@]1(Cc2ccc(F)cc2)[C@H]2c3cc(C(=O)N(C)C)n(CCc4ccc(OC)c(Br)c4)c3C[C@H]2CN1C(=O)c1ccccc1,-1.75 (inactive),1.32,1.89 (inactive),-1.04 (inactive),0.746 (inactive),-1.96 (inactive),1.24,-3.62 (inactive),-3.99 (inactive),-4.26
CC(CO)N1C(=O)[C@]2(C)C3C(=O)OCCC/C=C\[C@H]3OC23C=CCN(c2ccc(Cl)cc2)C(=O)[C@@H]13 (stereo not given in full),0.79 (inactive),-0.062,0.423 (inactive),0.576 (inactive),1.94 (inactive),0.5 (inactive),-0.021,1.25 (inactive),-0.0121 (inactive),1.33
CC(C)(C)OC(=O)COc1cccc(C(=O)CCN2CCOCC2)c1,0.922 (inactive),0.265,6.63 (inactive),1.21 (inactive),-0.481 (inactive),0.548 (inactive),0.202,-5.78 (inactive),1.09 (inactive),2.12
COc1ccc([Si](C)(C)[C@H]2[C@H](CC(=O)N3CCC[C@H]3CO)O[C@@]3(C(=O)N(Cc4ccc(N5CCOC5=O)cc4)c4ccccc43)[C@@H]2C)cc1,0.397 (inactive),0.298,9.5 (active),1.8 (inactive),0.088 (inactive),0.746 (inactive),0.0491,1.94 (inactive),-0.0662 (inactive),3.78
CC(=O)N1CC2(CC2)CC1c1ccccc1 (stereo not given),-1.35 (inactive),0.433,-0.0747 (inactive),0.635 (inactive),0.539 (inactive),0.715 (inactive),-0.0482,-0.328 (inactive),-1.08 (inactive),-2.74
COc1ccc(C#Cc2ccc3c(c2)[C@]2(C(=O)N3)[C@H](C(=O)O)[C@H]3C(=O)O[C@H](c4ccccc4)[C@H](c4ccccc4)N3[C@@H]2c2ccc(O)cc2)cc1,0.384 (inactive),0.174,-2.35 (inactive),-2.47 (inactive),-8.72 (active),-2.8 (inactive),2.29,0.479 (inactive),-3.77 (inactive),-1.13
C=CC[C@]1(C(=O)N2CCCCC2)N=C(c2ccc(OCCCO)cc2)O[C@H]1c1ccccc1CN=[N+]=[N-],0.678 (inactive),0.454,23.1 (active),4.57 (inactive),2.81 (inactive),1.08 (inactive),0.83,-3.31 (inactive),-0.616 (inactive),-1.46
COC(=O)[C@]1(CCS(=O)(=O)c2ccccc2)N=C(c2ccc(OCCCO)cc2)O[C@@H]1c1ccccc1N=[N+]=[N-],-1.59 (inactive),0.569,29.4 (active),27.2 (active),4.22 (inactive),6.59 (inactive),0.188,-2.07 (inactive),0.661 (inactive),-2.01
N#Cc1ccc(NN2C(C(O)c3ccc(Br)cc3)C=CC3C(=O)N(c4ccccc4)C(=O)C32)cc1 (stereo not given),-0.922 (inactive),0.57,14.8 (active),2.9 (inactive),0.419 (inactive),-0.348 (inactive),0.717,-2.6 (inactive),-4.29 (inactive),-3.45
NC(=O)[C@H]1[C@@H]2C(=O)O[C@@H](c3ccccc3)[C@@H](c3ccccc3)N2[C@@H](c2ccc(OCCO)cc2)[C@]12C(=O)Nc1ccc(C#CCCO)cc12,-0.628 (inactive),0.0753,6.95 (inactive),1.05 (inactive),-1.02 (inactive),0.466 (inactive),-0.671,2.03 (inactive),1.03 (inactive),1.13
CCOC(=O)C1=C[C@@H](C(C)C)N(S(=O)(=O)c2ccc(C)cc2)[C@H]1c1ccc(C(F)(F)F)cc1,-1.58 (inactive),0.2,0.172 (inactive),0.279 (inactive),-0.422 (inactive),0.0209 (inactive),-0.696,-0.116 (inactive),0.024 (inactive),0.599
CC(C)N1C(=O)c2ccccc2[C@@H](C(=O)NCCN2CCOCC2)[C@@H]1c1ccc(CO)cc1,-0.675 (inactive),-0.0908,2.01 (inactive),-0.151 (inactive),1.24 (inactive),0.255 (inactive),-0.468,1.59 (inactive),0.675 (inactive),0.474

# From PubChem BioAssay
